According to PubChem BioAssay:
Activity calls are given as the source filed them.

Assays:
Albumin (Bos taurus) = Albumin (Bos taurus) (UniProt P02769); assay: compounds binding labelled BSA control protein – biochemical, small-molecule microarray, Alexa647 label, 635/667 nm fluorescence, artefact control for SMM control protein annotation, profiling panel (AID 1118); conditions: BSA-A647 binding, fluorescence 635 nm, higher = more signal;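 further: score merges 667 nm emission intensity and signal-to-noise per printed compound spot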
[1] = probe aXIP binding to arrayed compounds – biochemical, NeuroSMM set, 635/667 nm fluorescence, primary screen (AID 1119); conditions: small-molecule microarray, higher = more signal, called active from +8 up or from −8 down;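 further: probe is the protein aXip251-270 applied at 1 µg/mL to compound-printed slides; binding of probe to printed compounds measured as 667 nm fluorescence plus signal to noise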
[2] = probe aNOTCH3 binding on compound microarray – biochemical, small-molecule microarray, 635/667 nm fluorescence, primary screen (AID 1120); conditions: higher = more signal;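 further: probe is a biotin-tagged antibody raised against NOTCH3 rather than NOTCH3 protein; score merges spot fluorescence near 667 nm with spot signal to noise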
[3] = probe aNOTCH2 binding on compound microarray – biochemical, small-molecule microarray, 635/667 nm fluorescence, primary screen (AID 1121); conditions: higher = more signal;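 further: score merges feature fluorescence read at 667 nm with its signal to noise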
[4] = target: Carbonic anhydrase 2 (Homo sapiens) (UniProt P00918); assay: compounds binding carbonic anhydrase 2 – biochemical, small-molecule microarray, Alexa647-labelled CAII, profiling panel (AID 1122); conditions: CAII-A647 binding fluorescence, higher = more signal
[5] = COS7 lysate on small-molecule microarray, probe aHis, 635 nm (AID 1123); conditions: COS7 cell lysate, fluorescence, higher = more signal;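 further: z-score combines 667nm fluorescence intensity with signal-to-noise per printed compound spot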
[6] = probe aLAP1 signal on lysate-treated microarray – cell lysate, small-molecule microarray, COS7 lysate, primary screen (AID 1124); conditions: probe aLAP1, fluorescence, higher = more signal;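 further: lysate comes from COS7 cells expressing LAP1 and is applied at 0.3 µg/mL; score merges spot fluorescence near 667 nm with signal-to-noise over triplicate slides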
Sam68 (KHDRBS1) = assay: compounds binding KHDRBS1 protein – biochemical, small-molecule microarray, 635 nm fluorescence, primary screen (AID 1125); conditions: higher = more signal;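 further: score merges 667 nm channel intensity with signal to noise over triplicate slides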
[7] = tested on: Chordin-like protein 2 (CHRDL2); assay: compounds binding chordin-like 2 – biochemical, small-molecule microarray, 635 nm fluorescence, primary screen (AID 1126); conditions: fluorescence 635 nm, higher = more signal;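 further: printed compound slides probed with Chrdl2 protein at 4 µg/mL for 1 h at 4 C; score merges 667 nm emission intensity with signal to noise over three replicate slides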
[8] = target: Concanavalin-A (Canavalia ensiformis) (UniProt P02866); assay: compounds binding concanavalin A lectin – biochemical, small-molecule microarray, Alexa647 label, 635 nm, artefact control for SMM control protein annotation, primary screen (AID 1127); conditions: ConA-A647 binding fluorescence, higher = more signal;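 further: z combines 667 nm emission intensity with signal-to-noise across three replicate slides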
Sequence of Concanavalin-A (Canavalia ensiformis) (P02866 whole entry, looked up): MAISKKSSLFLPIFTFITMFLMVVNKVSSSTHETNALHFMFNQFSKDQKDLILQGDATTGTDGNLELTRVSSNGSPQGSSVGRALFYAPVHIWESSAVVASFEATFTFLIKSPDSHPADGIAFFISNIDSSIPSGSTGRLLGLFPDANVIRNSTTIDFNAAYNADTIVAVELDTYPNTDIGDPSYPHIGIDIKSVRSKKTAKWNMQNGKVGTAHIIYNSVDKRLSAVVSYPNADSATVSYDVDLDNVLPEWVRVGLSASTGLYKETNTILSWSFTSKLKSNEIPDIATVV

Sequence of Albumin (Bos taurus) (P02769 whole entry, looked up): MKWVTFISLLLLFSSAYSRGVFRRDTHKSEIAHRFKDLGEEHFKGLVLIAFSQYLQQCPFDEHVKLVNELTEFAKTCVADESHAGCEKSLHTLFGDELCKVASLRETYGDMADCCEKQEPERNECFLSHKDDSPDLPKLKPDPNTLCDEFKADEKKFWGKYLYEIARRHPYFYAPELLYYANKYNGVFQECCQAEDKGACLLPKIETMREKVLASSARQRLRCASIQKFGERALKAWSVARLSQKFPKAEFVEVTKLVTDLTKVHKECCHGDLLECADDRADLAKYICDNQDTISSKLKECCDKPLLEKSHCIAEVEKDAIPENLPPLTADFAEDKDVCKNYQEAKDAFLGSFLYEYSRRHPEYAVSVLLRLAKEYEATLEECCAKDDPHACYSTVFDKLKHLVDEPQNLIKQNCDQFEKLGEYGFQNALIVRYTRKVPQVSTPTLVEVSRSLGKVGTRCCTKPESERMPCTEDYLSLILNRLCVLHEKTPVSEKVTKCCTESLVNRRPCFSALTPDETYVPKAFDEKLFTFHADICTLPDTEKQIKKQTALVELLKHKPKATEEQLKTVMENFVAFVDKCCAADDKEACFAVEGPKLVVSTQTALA

Structure (SMILES) | composite z-score (Albumin (Bos taurus)) | composite Z-score [1] | composite z-score [2] | composite z-score [3] | composite z-score [4] | composite z-score [5] | composite z-score [6] | composite z-score (Sam68 (KHDRBS1)) | composite z-score [7] | composite z-score [8]
COC(=O)[C@]1(CCC(=O)OC(C)(C)C)N=C(c2ccc(OCCCO)cc2)O[C@@H]1c1ccccc1 | 0.0503 | 1.55 (inactive) | 0.0834 | 0.153 | 0.687 | 1.83 | 0.569 | -0.116 | -0.483 | 0.259
CC(C)[Si](C#CCCCC#N)(O[C@H](c1ccccc1)c1cn(Cc2cccc(Cl)c2)nn1)C(C)C | 0.588 | 1.02 (inactive) | 0.0871 | -0.11 | 0.442 | 0.79 | -0.192 | 1.3 | 0.841 | 0.0848
OB1C=CCC(CCc2ccccc2)O1 (stereo not given) | -0.923 | -0.601 (inactive) | -0.191 | -0.153 | -0.498 | -0.622 | -0.803 | -1.31 | 0.317 | -1.34
O=c1cccc(-c2ccccc2Cl)o1 | 0.18 | 0.0241 (inactive) | -0.177 | -0.199 | -0.0836 | -0.011 | -0.235 | 0.102 | 0.0431 | -0.415
COc1ccc(C(=O)Nc2ccc(CN3C(=O)[C@]4(O[C@H](CC(=O)N5CCC[C@H]5CO)[C@@H]([Si](C)(C)c5ccc(OC)cc5)[C@@H]4C)c4ccccc43)cc2)cc1 | -0.398 | 0.0524 (inactive) | 0.218 | -0.0681 | 0.298 | 1.72 | 0.394 | 1.29 | 0.666 | 0.884
CC(C)[Si](C#C[Si](C(C)C)(C(C)C)C(C)C)(O[C@H](C)c1cn(Cc2ccccc2)nn1)C(C)C | 0.551 | -0.539 (inactive) | 0.379 | -0.0956 | 0.48 | 0.664 | 0.177 | 1.03 | 0.289 | 0.598
CC(C)CNC(=O)[C@@]1(Cc2ccccc2I)c2ccccc2C(=O)N(Cc2ccccc2C(F)(F)F)[C@H]1c1ccc(CO)cc1 | 0.212 | 0.117 (inactive) | -0.234 | 0.0344 | 0.417 | 0.959 | 0.393 | 0.432 | -0.731 | -0.0801
CCCCCN1CC=CC23O[C@@H]4C=CCOC(=O)[C@@H]4[C@H]2C(=O)N(C(C)CO)[C@@H]3C1=O (stereo not given in full) | 0.755 | -0.294 (inactive) | -0.403 | -0.12 | 0.863 | -0.284 | -0.0739 | -1.22 | -0.811 | -0.54
CC(=O)NCCCC[C@@H]1NC(=O)[C@H]2C[C@@H](C(=O)NCCCCCNC(=O)CS)[C@@H](c3ccc(O)cc3)N2C1=O | -0.16 | -0.249 (inactive) | -0.136 | -0.133 | 0.704 | 1.07 | -0.269 | 0.338 | -0.105 | 0.509
O=C1[C@@]23C=C(Br)[C@H](C[C@@H]2COC3)[C@]12CO2 | -0.742 | -0.222 (inactive) | -0.0187 | -0.0176 | -0.762 | 0.638 | -0.447 | -2.61 | -0.323 | -1.79
COC(=O)C(CC#Cc1ccc2c(c1)[C@]1(C(=O)N2)[C@H](c2ccccc2OCCO)N2[C@H](c3ccccc3)[C@H](c3ccccc3)OC(=O)[C@H]2[C@@H]1C(N)=O)C(=O)OC | 0.468 | 0.389 (inactive) | 0.631 | 0.25 | 0.672 | 2.09 | 0.493 | 0.519 | 0.0031 | 0.736
COC(=O)[C@@]1(Cc2ccc(OC)cc2)[C@H]2c3cc(C(=O)N4CCCC4)n(CCCNc4ncc(C(F)(F)F)cc4Cl)c3C[C@H]2CN1C(=O)c1ccccc1 | 0.978 | -0.682 (inactive) | 1.09 | 0.787 | 0.516 | 0.97 | 0.213 | 0.313 | 0.269 | 0.878
C#CCOc1ccc(C[C@@H](C(=O)OC)N(CC#C)[C@@H](/C=C/C2CC2)[C@H](O)Cc2ccccc2)cc1 | -0.485 | -0.423 (inactive) | -0.19 | -0.208 | 0.0591 | -0.148 | 0.286 | -0.51 | 0.212 | -0.557
O=C1NC(=O)C2C1C=CC(C(O)c1ccc(I)cc1)N2Nc1ccccn1 (stereo not given) | 0.898 | 0.369 (inactive) | -0.0677 | -0.0026 | 0.819 | 2.35 | 1.48 | -0.302 | 0.37 | 0.445
CC(=O)NCCCC[C@@H]1NC(=O)[C@H]2C[C@@H](C(=O)O)[C@@H](c3ccc(O)cc3)N2C1=O | -0.0314 | 0.297 (inactive) | 0.22 | -0.0798 | 0.411 | 1.14 | 0.177 | 1.29 | 1.36 | 1.1
COCCCNC(=O)[C@]1(Cc2ccccc2)N=C(c2ccc(OCCCO)cc2)O[C@@H]1c1ccccc1CN=[N+]=[N-] | 0.999 | -0.127 (inactive) | 0.16 | 0.266 | 0.694 | 3.21 | 0.465 | 1.28 | -0.431 | 1.16
O=C1O[C@@H](c2ccccc2)[C@@H](c2ccccc2)N2[C@@H](c3ccc(OCCO)cc3)[C@]3(C(=O)Nc4ccc(C#CCCO)cc43)[C@@H](C(=O)NC[C@H](O)c3ccccc3)[C@H]12 | -0.517 | 1.23 (inactive) | 0.138 | -0.143 | 0.165 | 1.66 | 0.822 | 1.26 | 0.891 | 1.07

Structure (SMILES) | composite z-score (Albumin (Bos taurus)) | composite Z-score [1] | composite z-score [2] | composite z-score [3] | composite z-score [4] | composite z-score [5] | composite z-score [6] | composite z-score (Sam68 (KHDRBS1)) | composite z-score [7] | composite z-score [8]
C=CC[C@]1(C(N)=O)N=C(c2ccc(OCCCO)cc2)O[C@H]1c1ccccc1 | 0.34 | 0.15 (inactive) | -0.0284 | 0.102 | 0.779 | 0.916 | -0.137 | -0.188 | 0.204 | 0.721
C=CCN(Cc1ccccc1)C(=O)C(c1cccs1)N(C(=O)/C=C\C(=O)O)c1ccc(CCOCCO)cc1 (stereo not given) | 0.955 | 0.0165 (inactive) | -0.416 | -0.135 | 0.864 | -0.691 | -0.679 | -1.33 | -2.25 | -0.931
CCOC(=O)C[C@H]1[C@H](OC(=O)c2ccc(C(=O)c3ccccc3)cc2)[C@@H](NC(=O)c2ccccc2)c2cc(OCCCO)ccc2N1C(=O)c1ccccc1 | 0.754 | 0.607 (inactive) | 0.184 | -0.108 | 0.171 | 0.702 | -0.115 | 1.23 | 0.17 | 0.82
O=C(NCc1ccccc1)[C@@H]1c2ccccc2C(=O)N(C2Cc3ccccc3C2)[C@H]1c1ccc(CO)cc1 | 0.0732 | 0.0702 (inactive) | 0.0711 | -0.0249 | 0.767 | 1.35 | 0.0541 | 0.958 | -0.357 | 0.899
CC(c1ccccc1)C(O)C1C=CC2C(=O)N(c3ccccc3)C(=O)C2N1Nc1ccccc1 (stereo not given) | 1.01 | 0.304 (inactive) | 0.298 | -0.112 | 0.493 | 3.12 | 0.426 | 1.34 | -0.298 | 1.11
C=CC[C@]12N=C(c3ccc(OCCCO)cc3)O[C@H]1c1ccccc1N(CCS(=O)(=O)c1ccccc1)C2=O | 0.922 | 0.526 (inactive) | -0.0728 | -0.0692 | 0.727 | 1.12 | 0.486 | 1.3 | 0.873 | 1.18
CC(C)=CCCC(C)=CC(O)C1C=CC2C(=O)N(c3ccccc3)C(=O)C2N1Nc1ccc(C(C)C)cc1 (stereo not given) | 0.792 | 0.415 (inactive) | 0.282 | 0.0683 | 0.465 | 2.32 | -0.519 | 1.23 | -1.01 | 1.09
O=C(O)C1N=C(c2ccc(OCCCO)cc2)N(c2ccccc2)O1 (stereo not given) | 0.811 | 0.488 (inactive) | 0.0967 | -0.037 | 0.589 | 0.321 | -0.287 | 1.3 | 0.153 | 0.658
COc1ccc([C@H]2C[C@H]3C(I)=C[C@@H]2C(=O)[C@]32CO2)cc1 | -0.63 | -0.617 (inactive) | 0.0242 | -0.156 | -0.267 | -0.442 | -0.154 | -0.889 | 0.189 | -0.0546
O=C1[C@H]2C=C(Br)[C@H](C[C@@H]2OCCCCCCO)[C@@]12CO2 | -0.699 | 0.926 (inactive) | 0.265 | -0.0064 | -0.382 | -0.469 | 0.206 | -0.733 | 0.0547 | -1.57
CCCCC(=C=CC[C@@H](O)c1ccc(CO)o1)CCO | -0.276 | -0.35 (inactive) | 0.0261 | -0.044 | 0.595 | -0.0845 | 0.24 | 1.17 | 0.29 | 0.119
O=C1C2C=CC(C(O)c3ccc(F)cc3)N(Nc3ccc([N+](=O)[O-])cc3)C2C(=O)N1c1ccccc1 (stereo not given) | 0.877 | 0.227 (inactive) | 0.0749 | -0.0852 | 0.795 | 2.76 | 0.569 | 1.31 | 0.0095 | 1.15
O=C(O)[C@@]1(CCS(=O)(=O)c2ccccc2)N=C(c2ccc(OCCCO)cc2)O[C@H]1c1ccccc1 | 0.978 | -0.83 (inactive) | 0.156 | -0.0331 | 0.864 | 2.21 | -0.334 | 1.2 | -0.765 | 0.766
C=CC[C@@]1(C(=O)N2CCCCC2)N=C(c2ccc(OCCCO)cc2)O[C@@H]1c1ccccc1N=[N+]=[N-] | 0.82 | -0.797 (inactive) | 0.185 | 0.0497 | 0.443 | 2.41 | -0.0724 | 1.29 | -0.294 | 1.04
CC(C)NC(=O)[C@@H]1c2ccccc2C(=O)N(C(C)C)[C@H]1c1ccc(CO)cc1 | -0.163 | -0.174 (inactive) | -0.215 | -0.179 | 0.644 | 2.97 | 0.338 | 0.637 | -1.38 | 0.185
C=CCNC(=O)[C@H]1[C@@H]2C(=O)O[C@@H](c3ccccc3)[C@@H](c3ccccc3)N2[C@@H](c2ccc(O)cc2)[C@]12C(=O)Nc1ccc(C#CCCO)cc12 | 0.138 | -0.157 (inactive) | -0.112 | -0.198 | 0.656 | -0.0099 | 0.75 | -0.319 | -0.559 | -0.065
CC(C)NC(=O)[C@@]1(Cc2ccccc2I)c2ccccc2C(=O)N(Cc2ccccc2Cl)[C@H]1c1ccc(CO)cc1 | 0.0517 | 0.786 (inactive) | -0.0573 | -0.0741 | 0.506 | 1.73 | -0.0064 | 1.29 | 0.432 | 1.1
